For 39 compounds, outcome and AC50 results are on record in PubChem BioAssay (EPA / NIEHS).

The structures appear in SMILES notation. Inconclusive results are not listed. Activity calls are given as the source filed them. How the source made its calls: active means hit-call score of the fitted dose curve at least 0.9, where 1 is the maximum; inconclusive means response in the unintended direction; inactive means score below 0.9.

The nature of this assay: TOX21_p53_BLA_p3_viability: Viability Assessment in the Tox21 HCT-116 p53 Agonism Beta-lactamase Assay, Phase 3 (AID 2283593).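 Further: cells exposed to compound for 16 h before reading.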 In outline:
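Cellular ATP was quantified by CellTiter-Glo luminescence, read after 30 min at room temperature. Beforehand, HCT116 cells (4000/well) received compound 5 h post-seeding, 217-fold diluted from DMSO, then incubated 16 h at 37C.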
Regarding `CCCCCCCCCCCCC(=O)O`, the result was inactive. Consider `Cc1ccc(NC(=O)N(C)C)cc1NC(=O)N(C)C`, for which the result was inactive. The same measure, in the same setting: then `OC[C@@H](O)[C@@H](O)CO`, with “inactive”; and `NC(=O)CCCCC(N)=O`, with “inactive”. On to `OCC(S)CS` (centres undefined), for which the AC50 is 29.5 µM (active).

Take `CC1CCCO1` (centres undefined): the result was inactive.

As for `C=CC1=C(C(=O)O)N2C(=O)[C@@H](NC(=O)/C(=N\O)c3csc(N)n3)[C@H]2SC1` (stereo in doubt), the compound was classed as inactive. Take `CC(=NO)C(C)=NO`: the compound was called inactive. `CN(C)CCCN1c2ccccc2Sc2ccc(C(F)(F)F)cc21`: the compound was called inactive. Same read-out and setting: the same measure for `O=C(O)CONC(=O)c1ccccc1`: “inactive”; for `C[C@H](CCC(=O)O)[C@H]1CC[C@H]2[C@@H]3[C@H](O)C[C@@H]4C[C@H](O)CC[C@]4(C)[C@H]3C[C@H](O)[C@]12C`: “inactive”. Consider `CCc1ncnc2cc(OC)c(OC)cc12`, for which the result was inactive. As to `CC(C)n1nc(-c2cc3cc(O)ccc3[nH]2)c2c(N)ncnc21`, the compound was called inactive. Still for that read-out and setting: the same measure for `CNCc1ccccc1`: “inactive”; for `CC(C)[N+](C)(C)CC(O)COc1cccc2ccccc12` (centres undefined): “inactive”.

In the case of `CC(=O)N1C[C@H](O)C[C@H]1C(=O)O`, the result was inactive. The same measure, in the same setting: then `NS(=O)(=O)c1cc(C2(O)NC(=O)c3ccccc32)ccc1Cl` (centres undefined), with “inactive”. Consider `CC(C(=O)O)c1cccc(C(=O)c2ccccc2)c1` (centres undefined), for which the result was inactive. Turning to `NCCOCCN`, the compound was classed as inactive. As to `C=C1CC2C3CCC4=CC(=O)C=C[C@]4(C)[C@@]3(F)[C@@H](O)C[C@]2(C)[C@@]1(O)C(=O)COC(C)=O` (some centres undefined), the compound was called inactive. Same read-out and setting: the same measure for `CCOC(=O)[C@H](CCc1ccccc1)N[C@@H](C)C(=O)N1[C@H](C(=O)O)C[C@H]2CCCC[C@@H]21`: “inactive”; for `CC1CCCNC1` (centres undefined): “inactive”. Take `O=C(O)c1c(Cl)c(Cl)c(Cl)c(Cl)c1-c1c2cc(I)c(=O)c(I)c-2oc2c(I)c(O)c(I)cc12`: the concentration at half-maximal activity (AC50) is 13.6 µM (active). With `CC(=O)C=Cc1ccco1`, the call was inactive. As for `O=C(/C=C/c1cccc(F)c1)NC1CC1`, the compound was called inactive.

For the compound `CCOC(=O)[C@H](CCc1ccccc1)N[C@@H](C)C(=O)N1Cc2ccccc2C[C@H]1C(=O)O`, the call was inactive.

For `CC(=O)O[C@H]1C[C@@H]2CC[C@@H]3[C@H](CC[C@@]4(C)[C@H]3C[C@H]([N+]3(C)CCCCC3)[C@@H]4OC(C)=O)[C@@]2(C)C[C@@H]1[N+]1(C)CCCCC1`, the result was inactive.

For `Cc1c(C)c2c(c(C)c1OC(=O)CCC(=O)OCCO)CCC(C)(CCCC(C)CCCC(C)CCCC(C)C)O2` (centres undefined), the AC50 was 19.2 µM (active). As for `COc1ccc(OC)c(NC(=O)CC(C)=O)c1`, the compound was classed as inactive. The same measure, in the same setting: the same measure for `CC1=C(/C=C/C(C)=C/C=C/C(C)=C/C=C/C=C(C)/C=C/C=C(C)/C=C/C2=C(C)C[C@@H](O)CC2(C)C)C(C)(C)C[C@H](O)C1`: “inactive”; for `CC(=O)c1ccc2c(c1)N(CCCN1CCC(CCO)CC1)c1ccccc1S2`: “inactive”; for `Brc1ccccc1-c1ccccc1`: “inactive”. Still for that read-out and setting: the same measure for `CNc1cc(OC)c(C(=O)N[C@H]2CCN(Cc3ccccc3)[C@H]2C)cc1Cl`: “inactive”. Turning to `O=C1c2c(O)ccc([N+](=O)[O-])c2C(=O)c2c([N+](=O)[O-])ccc(O)c21`, the AC50 is 9.74 µM (active).

On to `Cc1cc(CC(C)CC(C)(C)C)n(O)c(=O)c1` (centres undefined) (tested in a mixture with another compound), for which the AC50 was 43.5 µM (active). The same measure, in the same setting: the same measure for `CCN(CC)c1ccc(C(=C2C=CC(=[N+](CC)CC)C=C2)c2ccccc2)cc1`: 2.75 µM (active); for `CCN(CC)CCOc1ccc(C(O)(Cc2ccc(Cl)cc2)c2ccc(C)cc2)cc1` (centres undefined): 23 µM (active).

Turning to `O=S(=O)(O)c1ccc2c(N=Nc3ccc(S(=O)(=O)O)c4ccccc34)c(O)c(S(=O)(=O)O)cc2c1`, the call was inactive. On to `CC(C)(C)CC(C)(C)c1cc(Cc2cc(C(C)(C)CC(C)(C)C)cc(-n3nc4ccccc4n3)c2O)c(O)c(-n2nc3ccccc3n2)c1`, for which the compound was classed as inactive.
